Experimental findings from the supplement of paper PMC10105736 are described below.

Holding throughout (assay): MAPPIT interaction score (arbitrary units); higher = stronger binary interaction signal, active = hit call of the paper
The target in one assay is dre4. Particulars: MAPPIT configuration: N-N; pair source set: Lit-BM-16;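 active = MAPPIT score above the 99th percentile of random reference set scores in the same batch; inactive = at or below it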.
In the next assay the target is eIF3f1. The settings on record: MAPPIT configuration: N-N; pair source set: Lit-BM-16.
For a further assay, the target named is dimm. The settings on record: MAPPIT configuration: N-N; pair source set: DPIM.
Another assay addresses dnd. The settings on record: MAPPIT configuration: N-N; pair source set: screen_2.
The target in another assay is e(y)2. The settings on record: MAPPIT configuration: N-N; pair source set: screen_2.
The next assay concerns the target dgt4. The settings on record: MAPPIT configuration: N-N; pair source set: Lit-BM-16.
Another assay concerns the target cpa. The settings on record: MAPPIT configuration: N-N; pair source set: Lit-BM-16.
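Note: HEK293T cells with Epo stimulation, STAT-responsive firefly luciferase reporter, fold induction versus unstimulated cells divided by the larger fold induction of two negative controls lacking either bait or prey.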

B1: Ssrp (protein)
chain: MTDSLEYNDINAEVRGVLCSGRLKMTEQNIIFKNTKTGKVEQISAEDIDLINSQKFVGTWGLRVFTKGGVLHRFTGFRDSEHEKLGKFIKAAYSQEMVEKEMCVKGWNWGTARFMGSVLSFDKESKTIFEVPLSHVSQCVTGKNEVTLEFHQNDDAPVGLLEMRFHIPAVESAEEDPVDKFHQNVMSKASVISASGESIAIFREIQILTPRGRYDIKIFSTFFQLHGKTFDYKIPMDSVLRLFMLPHKDSRQMFFVLSLDPPIKQGQTRYHYLVLLFAPDEETTIELPFSEAELRDKYEGKLEKEISGPVYEVMGKVMKVLIGRKITGPGNFIGHSGTAAVGCSFKAAAGYLYPLERGFIYIHKPPLHIRFEEISSVNFARSGGSTRSFDFEVTLKNGTVHIFSSIEKEEYAKLFDYITQKKLHVSNMGKDKSGYKDVDFGDSDNENEPDAYLARLKAEAREKEEDDDDGDSDEESTDEDFKPNENESDVAEEYDSNVESDSDDDSDASGGGGDSDGAKKKKEKKSEKKEKKEKKHKEKERTKKPSKKKKDSGKPKRATTAFMLWLNDTRESIKRENPGIKVTEIAKKGGEMWKELKDKSKWEDAAAKDKQRYHDEMRNYKPEAGGDSDNEKGGKSSKKRKTEPSPSKKANTSGSGFKSKEYISDDDSTSSDDEKDNEPAKKKSKPPSDGDAKKKKAKSESEPEESEEDSNASDEDEEDEASD
As to B1, in the assay with dre4, the MAPPIT interaction score is 0.764 (inactive).

B2: eIF3m (protein)
chain: MTSHPVFIDLSLDEQVQELRKYFKKLGAEISSEKSNKGVEDDLHKIIGVCDVCFKDGEPSQIDGILNSIVSIMITIPLDRGENIVLAYCEKMTKAPNLPLGKVCLQSLWRLFNNLDTASPLRYHVYYHLVQVAKQCEQVLEVFSGVDQLKSQFANCPPSSEQMQKLYRLLHDVTKDTNLELSSKVMIELLGTYTADNACVAREDAMKCIVTALADPNTFLLDPLLSLKPVRFLEGDLIHDLLSIFVSEKLPAYVQFYEDHREFVNSQGLNHEQNMKKMRLLTFMQLAESSPEMTFETLTKELQINEDEVEPFVIEVLKTKLVRARLDQANQKVHISSTMHRTFGAPQWEQLRDLLQAWKENLSTVREGLTSVSSAQLDLARSQKLIH
Turning to B2, in the assay with eIF3f1, the MAPPIT interaction score was 5.38 (active).

B3: Lsm12a (protein)
chain: MAAAAASAVNAVNDCFSIGSTVVCTTCFNEEVEGEVLAFDHNTKMLILKCRSKSTEELSDIYAMNLSLCSNVQVIKECNGNFDDPQKLNLEQVKMRLRKTVERRQDYLKSKNADVSPEAQELYRAIAKQYGYNEVSWQGLNIQILNEVTISPPYRVDNVVSSSNNETSCNYIKRIIKQFFNTRPSPVPESGAAASTSSPSVSPTSSSLASGSPVPAN
In the case of B3, the MAPPIT interaction score with dimm is -0.17 (inactive).

B4: PrBP (protein)
chain: MGSDDQSAGDRIQKGFQINYMILRDADSGKIIWQENKDFSAPDQEHEARVPVKILDMRAVSREINFSTIESMENFRLDQKVLFKGRIMEEWFFEMGFVGANTTNTWQSTIEAAPESQMMPAKVLNGNVTIQTSFYDNETLITKSVVRLYYI
Turning to B4, the MAPPIT interaction score with dnd is 4.87 (active).

B5: Mul1 (protein)
chain: MEFLHESVALGVDLLILGLCAREYVHYKRTAKVLKAAPQYNIDGDLKSVVERQRDKKIPYAVIRGTVTPIGVPLRSSLVPSVSGVLQIVKLHEHRVTRGFAGFWTEQHKLLHESANEMPFELRNQSHGVEIVDALSAAVLDVDVVYDNYEPSNLSLFDHVFGFFSGVRQRGLQTTEEVLREGSFLTAIGELELDGDTLRMQPSNEGPLFLTTATKSTLIKRFEDAKTTTILKLVVCSTISAILVAFIAKKLYRKRKQEREEAKIRERLDTERRERRARSRPHTLSQDQLCVVCSTNPKEIILLPCGHVCLCEDCAQKISVTCPVCRGSIVSKAAAFIA
As for B5, the MAPPIT interaction score with e(y)2 was 5.68 (active).

B6: dgt6 (protein)
chain: MDRTIIAPWKAEEKEQSEKLHRKLQGLALVHPLPDELRKLIAWDMFLKPNQVAFVHVMHYLFRLLDPAEFKRRFFWPITDKKSEANFRSSTVEYLKHLNEKHQLHWANIKSYLVVMPGGMRFINFLLEFVGFVIQELIKQREKSLGLEAGTPNVSAKVMARQNAVMKEYASSYVVNLEENTALLRDKTQKIRRLMADLSADMGVPEEQLADDGFLDEFEATAALGVERVITQPTERKFDLEASLCGLKEAIDLFQVKQAENNQSKEAVEKALRGMRVLFDCDAVTEGDFYDPLGASKMDALLNGFNRISGTIAEQLDANDHYNESNAFVTTDLQALRVELSQSEVQLNNLLKKLNEPSKKDKGSANASGSARVQTLQPATPRFESVISSKFVSTPPIRIDMGGGGGRNAPVRLALQDDFNGKQFDALSNSLLAPAPPRSARKLKALDQSTGIDLNGTLNRSKINDPMQMLRTIHKNTSKVKAAPQANLSSLGSKWKQMQASFGFDEAPVPGAAVISPQTSPTDPSDPFTPLSGSECTRIERIPRTSENNTSLIAKSAAVIKVLEVSRNVLNLSTSPSGRLDALVPHTESHQQDVAPRLQLNDRTINDSLQLDPDFNIENDKNAFNVSHKFDFDQIGGEDDLQNISDSVLKDIIF
For B6, the MAPPIT interaction score with dgt4 is 4.71 (active).

B7: cpb (protein)
chain: MSEMQMDCALDLMRRLPPQQIEKNLIDLIDLAPDLCEDLLSSVDQPLKIAKDKEHGKDYLLCDYNRDGDSYRSPWSNSYYPPLEDGQMPSERLRKLEIEANYAFDQYREMYYEGGVSSVYLWDLDHGFAAVILIKKAGDGSKMIRGCWDSIHVVEVQEKTTGRTAHYKLTSTAMLWLQTNKQGSGTMNLGGSLTRQQEQDANVSESSPHIANIGKMVEEMENKIRNTLNEIYFGKTKDIVNGLRSTQSLADQRQQAAMKQDLAAAILRRNVKPESN
For the molecule B7, the MAPPIT interaction score in the assay with cpa was 3.35 (active).
